From PubChem BioAssay
KCNQ2 pot = potentiators of rat KCNQ2 potassium channel; B-score at 10 µM; Potassium voltage-gated channel subfamily KQT member 2 (Rattus norvegicus), O88943; 310,000 tested, 0.54% active; CHO-K1 KCNQ2, FluxOR thallium flux fluorescence; hits give high values;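 active = fluorescence ratio B-score at least 3 SD of library B-scores, with initial fluorescence B-score within 3 of them, cut at about 5.3 in these data; same plate scores as AID 2156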;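 note: B-score of peak minus minimum over baseline fluorescence ratio after K+ and Tl+ stimulus; positive B-score means potentiation of KCNQ2 with more thallium influx and brighter signal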
KCNQ2 block = rat KCNQ2 potassium channel inhibitors, primary screen, cell-based, CHO-K1, FluxOR thallium flux, B-score. 20 min; hits give low values. Potassium voltage-gated channel subfamily KQT member 2 (Rattus norvegicus), O88943. B-score at 10 µM. 310,000 tested, 1.1% active;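 active = fluorescence ratio B-score at most minus 3 library SDs, with starting brightness B-score within 2 library SDs, cut at about -5.5 in these data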
Kir21 confirm = mouse Kir2.1 channel blockers, retest, confirmation, cell-based, FluxOR thallium flux, duplicate | shares compounds with KCNQ2 pot | Kir2.1-expressing cells, FluxOR thallium flux fluorescence; hits give low values | Tl flux remaining, % of negative control (hits give low values), % at 10 µM | 2,300 tested, 41% active | AID 2032, 2009;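 active = Primary-screen hit whose thallium flux fell at least 3 control SD below untreated wells in both duplicates, with normal baseline fluorescence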;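 note: 0% = blank wells without stimulus and 100% = stimulated no-compound controls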
Target sequence (P35561 whole entry, looked up): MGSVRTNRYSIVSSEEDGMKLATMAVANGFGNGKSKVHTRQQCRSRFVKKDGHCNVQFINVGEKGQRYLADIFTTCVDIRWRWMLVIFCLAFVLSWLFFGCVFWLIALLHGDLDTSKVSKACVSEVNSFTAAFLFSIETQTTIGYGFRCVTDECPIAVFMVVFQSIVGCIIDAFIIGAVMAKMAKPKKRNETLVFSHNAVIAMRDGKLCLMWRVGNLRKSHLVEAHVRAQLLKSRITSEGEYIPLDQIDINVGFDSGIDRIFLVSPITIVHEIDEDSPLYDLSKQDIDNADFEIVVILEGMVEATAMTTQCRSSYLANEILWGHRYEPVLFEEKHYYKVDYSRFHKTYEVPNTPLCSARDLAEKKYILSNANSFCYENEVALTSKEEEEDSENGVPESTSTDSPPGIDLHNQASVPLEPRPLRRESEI
HEK293 ctr = parental HEK293 activity in Kir2.1 inhibitor counter-screen; AID 2105; 2,300 tested, 19% active; FluxOR signal as % of negative control (100 = no effect), % at 10 µM; shares compounds with KCNQ2 pot; parental HEK293 cells, FluxOR thallium flux fluorescence; 0% = unstimulated blank wells;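 active = dye signal at least 3 control SD above or below untreated wells in both duplicates, raw fluorescence within 3, either direction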;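 note: percent is based on the flux ratio of peak minus minimum fluorescence over baseline F0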
CHO-K1 Tl ctr = nonspecific thallium flux increase in parental CHO-K1, confirmation, counter-screen for KCNQ2 potentiator project, cell-based, FluxOR thallium flux, duplicate; shares compounds with KCNQ2 pot; parental CHO-K1 cells, FluxOR thallium flux fluorescence; zero = vehicle mean+3SD, 100% = vehicle-minus-blank window; activity increase over 3SD of controls, % at 10 µM; 1,200 tested, 43% active; AID 2282, 2010;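 active = signal rise of at least 3 SD above the untreated control mean, in both duplicate wells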;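 note: counter screen of KCNQ2 potentiator hits so any rise reflects channel-independent effects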
KCNQ1 pot spec = human KCNQ1 channel potentiation off-target, confirmation, selectivity assay for KCNQ2 potentiator project, cell-based, CHO, FluxOR thallium flux | shares compounds with KCNQ2 pot | 1,200 tested, 28% active | activation over 3SD threshold, % at 10 µM | CHO KCNQ1 stable, FluxOR thallium flux fluorescence; beyond 3SD, as % of vehicle-control signal | AID 2283, 2010;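 active = fluorescence ratio rise of at least 3 SD of vehicle wells above their mean, in both replicate wells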;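 note: 0% = vehicle mean plus 3 SD and 100% = vehicle minus unstimulated blank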
KCNQ2 pot confirm = rat KCNQ2 channel potentiators, confirmation, cell-based, CHO, FluxOR thallium flux, duplicate; shares compounds with KCNQ2 pot; CHO-KCNQ2 cells, FluxOR thallium flux fluorescence; potentiation, less the hit threshold, % at 10 µM; 1,200 tested, 68% active;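 active = fluorescence ratio rising 3 SD or more over the vehicle control mean in both replicates, plus primary screen hit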;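 note: peak minus minimum thallium fluorescence divided by baseline after K/Tl stimulus; 0% = vehicle mean plus 3 SD and 100% = vehicle minus unstimulated blank difference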
Kir2-1 sel = mouse Kir2.1 channel activation off-target, confirmation, selectivity assay for KCNQ2 potentiator project, cell-based, HEK293, FluxOR thallium flux; shares compounds with KCNQ2 pot; HEK293 Kir2.1, FluxOR thallium flux fluorescence; activity over 3SD threshold, % at 10 µM; 1,200 tested, 2% active; AID 2345, 2010;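 active = fluorescence ratio rise of at least 3 SD above the vehicle-control mean, seen in both replicates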;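 note: 0% = vehicle mean plus 3 SD and 100% = vehicle minus no-stimulus blank window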
KCNQ2 W236L pot = potentiators of retigabine-insensitive KCNQ2 W236L, mechanism study for KCNQ2 potentiator project, cell-based, rat KCNQ2 W236L, CHO, automated patch clamp; shares compounds with KCNQ2 pot; automated patch clamp current; current increase over 3SD of negative controls (%), hits give high values, % at 25 µM; 940 tested, 10% active;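 active = current increase at least 3 SD of the untreated controls above them in both duplicate recordings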
* = called active by the depositor. A selection: hits, their analogues and other compounds. The true share with any hit is near 1.6%.

`O=C(/C=C/c1ccccc1Cl)c1ccc(O)cc1` gave KCNQ2 block inactive.
`C=CCc1cc(OC)ccc1OCCOCCN1CCc2ccccc2C1` gave KCNQ2 block inactive, Kir21 confirm 18.0%* and HEK293 ctr inactive.
`Cn1c(=O)c(C(=O)NCCc2ccccc2)c(O)c2ccccc21` gave KCNQ2 block inactive.
CCOc1cc(N2CCOCC2)c(OCC)cc1NC(=O)CCC1CCCC1 was read as KCNQ2 pot 25.4*, KCNQ2 block inactive, Kir21 confirm inactive, HEK293 ctr inactive, CHO-K1 Tl ctr 0.0*, KCNQ1 pot spec 219.9*, KCNQ2 pot confirm 112.1*, Kir2-1 sel -37.3 and KCNQ2 W236L pot inactive.
For CC1Cc2ccccc2N1C(=S)NC(=O)C1(C)CC1(Cl)Cl (configuration not stated) the results were KCNQ2 pot 7.2*, KCNQ2 block inactive, Kir21 confirm inactive, HEK293 ctr 272.0%*, CHO-K1 Tl ctr -4.6, KCNQ1 pot spec -9.2, KCNQ2 pot confirm 26.2*, Kir2-1 sel -14.4 and KCNQ2 W236L pot inactive.
For Cc1ccc(C)c(-c2cc(C(=O)NCc3cccs3)c3ccccc3n2)c1 the results were KCNQ2 pot 15.8*, KCNQ2 block inactive, Kir21 confirm inactive, HEK293 ctr 72.5%*, CHO-K1 Tl ctr 8.2*, KCNQ1 pot spec -14.1, KCNQ2 pot confirm 31.7*, Kir2-1 sel -37.2 and KCNQ2 W236L pot inactive.
`Cc1noc(C)c1CSc1nc2[nH]ncc2c(=O)n1-c1ccccc1` gave KCNQ2 block inactive.
Cc1sc2nc[nH]c(=O)c2c1-c1ccc(F)cc1 was read as KCNQ2 pot 1.07 and KCNQ2 block inactive.
CCOc1ccc(NS(=O)(=O)c2ccc(C(=O)NCc3ccccn3)cc2)cc1 was read as KCNQ2 pot 0.58 and KCNQ2 block inactive.
For CC(=O)c1c(C)[nH]c(C(=O)Nc2nc(-c3ccc(Cl)cc3)cs2)c1C the results were KCNQ2 pot 0.73 and KCNQ2 block inactive.
CCOc1cc(CNCCO)cc(Br)c1OCc1ccccc1 was read as KCNQ2 block inactive, Kir21 confirm inactive and HEK293 ctr inactive.
For CCNCc1cc(Cl)c(OCc2ccccc2)c(OCC)c1 the results were KCNQ2 block inactive, Kir21 confirm 42.5%* and HEK293 ctr inactive.
For CC(C)C1CCN(C(=O)C2CCC(=O)N(CCc3ccc(Cl)cc3)C2)CC1 (configuration not stated) the results were KCNQ2 block inactive.
N/C(=N\OC(=O)COc1ccc(Br)cc1)c1ccncc1 was read as KCNQ2 pot 0.68 and KCNQ2 block inactive.
CCOc1ccc(OCCC(=O)OCC(=O)Nc2ccc(N3CCOCC3)cc2)cc1 was read as KCNQ2 pot 0.66 and KCNQ2 block inactive.
